Screening results as filed in PubChem BioAssay.
A selection: hits, their analogues and other compounds. The true share with any hit is near 1.4%.
VACV mCherry inh – vaccinia inhibition (mCherry reporter); Potency, µM (top dose mostly 36.5 µM), inactives show at the top dose activity change, negative = inhibition, usual class: inhibitors; AID 720579; 310,000 tested, 0.63% active; Vaccinia virus mCherry reporter infection, fluorescence; calls by dose curve; tested in A549 cells; also: % is scaled to controls: 0 for no effect and ±100 for the full control effect; nearly all actives have a fitted effect of over 35% in size
AmpC detergent – blocks E. coli AmpC beta-lactamase in detergent assay. AID 485294. 370,000 tested, 0.041% active. Potency, µM (series often up to 114 µM), inactives show top-dose activity change, negative = inhibition, hits mostly inhibitors. AmpC hydrolysis of nitrocefin, absorbance 480 nm, 0.01% Triton;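 also: 0% = no-compound wells and -100% = no-enzyme wells; nearly all actives have a fitted effect of over 25% in size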
Target sequence (P00811 whole entry, looked up): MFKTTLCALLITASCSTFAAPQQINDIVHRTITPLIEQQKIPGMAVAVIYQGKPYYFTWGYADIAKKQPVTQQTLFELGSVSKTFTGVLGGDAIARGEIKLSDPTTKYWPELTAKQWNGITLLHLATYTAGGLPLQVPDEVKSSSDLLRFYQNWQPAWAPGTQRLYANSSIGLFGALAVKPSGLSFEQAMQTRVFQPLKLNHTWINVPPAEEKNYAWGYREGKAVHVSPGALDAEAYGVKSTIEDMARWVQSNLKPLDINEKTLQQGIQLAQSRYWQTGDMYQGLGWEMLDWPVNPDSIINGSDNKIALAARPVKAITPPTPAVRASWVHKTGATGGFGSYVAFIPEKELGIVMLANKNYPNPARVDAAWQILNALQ
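20 mM phosphate pH 7.0 + 0.01% (detergent screen) or 0.0001% Triton X-100; 5.3 nM AmpC reagent; cpd preinc 15 min RT; nitrocefin (800 uM stock) to start; A480 q20 s × 4 min; Activity was normalised to no-enzyme and no-compound control wells.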
AMA1 RON2 block – disrupts binding of P. falciparum AMA1 to RON2. 360,000 tested, 0.2% active. Potency, µM (titrated, usually from 58.2 µM), inactives show at the highest dose activity change, negative = inhibition, actives largely listed as inhibitors. AlphaScreen AMA1-biotinylated RON2 peptide binding;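 also: 0% = vehicle wells and -100% = peptide control; nearly all actives have a fitted effect of over 45% in size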
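AMA1 (3D7) with his tag at 25 nM final met compounds first, then biotinylated RON2 peptide at 25 nM; detection used donor plus acceptor beads, 10 µg/mL apiece, read by AlphaScreen after 30 min at room temperature.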
AmpC no deterg – inhibitors of E. coli AmpC beta-lactamase without detergent; Potency, µM (highest dose often 57.1 µM), inactives show top-dose activity change, negative = inhibition, most hits filed as inhibitors; 330,000 tested, 0.52% active; AmpC nitrocefin hydrolysis, absorbance 480 nm, 0.0001% Triton; AID 485341; P00811;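 also: plate controls were no compound for no effect and no enzyme for full effect; nearly all actives have a fitted effect of over 20% in size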
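20 mM phosphate pH 7.0 + 0.01% (detergent screen) or 0.0001% Triton X-100; 5.3 nM AmpC reagent; cpd preinc 15 min RT; nitrocefin (800 uM stock) to start; A480 q20 s × 4 min; Activity was normalised to no-enzyme and no-compound control wells.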
VACV Venus inh – vaccinia inhibition (Venus reporter); AID 720580; Potency, µM (highest dose often 36.5 µM), inactives show top-dose activity change, negative = inhibition, most hits filed as inhibitors; 330,000 tested, 0.46% active; Vaccinia virus Venus reporter expression, fluorescence; calls by dose curve; tested in A549 cells; also: % is scaled to controls: 0 for no effect and ±100 for the full control effect; nearly all actives have a fitted effect of over 30% in size
SARS PLP yeast – blocks SARS-CoV papain-like protease in a yeast assay | S. cerevisiae expressing SARS-CoV PLpro, growth rescue | 330,000 tested, 0.19% active | AID 485353 | Potency, µM (highest dose often 32.9 µM), for the others: top-dose activity, positive = growth rescue, actives largely listed as activators; calls by dose curve; also: 0% is about no effect; nearly all actives have a fitted effect of over 55% in size
* = called active by the depositor; i = inactive; u = inconclusive; x = no result given; [ ] = dose if it differs, or a comment. Unless noted, calls follow the shape of the dose curve; as a rule, active = well fitted curve in the direction sought with a large enough effect; inconclusive = small, poorly fitted or top-dose-only effect, or another doubt; inactive = no such curve, though single readings can be large; an effect the other way counts as inactive or inconclusive. Potency is read from the fitted curve at half-maximal effect.

SMILES | VACV mCherry inh | AmpC detergent | AMA1 RON2 block | AmpC no deterg | VACV Venus inh | SARS PLP yeast
COc1cccc2c(=O)n(CC(=O)N3CCCCC3)ccc12 | -26.5% | 2.3% | 0.8% | 39.8µM* | 2.2% | 0.2%
O=C(Oc1cccc(C(=S)N2CCOCC2)c1)c1ccc([N+](=O)[O-])cc1[N+](=O)[O-] | 5.62µM* | -10.1% | -24.9% | -29.2% | u | -32.8%
Fc1ccc(N2CCN(Cc3ccc4c(c3)CN(Cc3cccn3-c3ncccn3)CCO4)CC2)cc1 | -22.0% | x | x | x | -8.9% | x
Cc1cc(C(=O)NCC2CCC3(CCN(Cc4ccc(-c5ccccc5)cc4)CC3)O2)n(C)n1 (stereo not drawn) | -19.6% | x | x | x | -15.0% | x
CCOC(=O)c1c(C)nc2sc3c(=O)n(-c4ccc(C(C)=O)cc4)cnc3c2c1-c1ccc(OC)cc1 | x | -10.7% | -6.1% | -5.3% | -22.4% | 3.0%
COc1cc(/C=N/NC(=O)C(Cc2c[nH]c3ccccc23)NC(=O)OCC(C)C)cc([N+](=O)[O-])c1O (stereo not drawn) | -18.9% | -16.5% | 5.9% | -52.1% | -15.6% | 10.0%
Cc1ccc(N)c(C)c1 | i | 3.3% | -4.1% | -4.0% | -12.1% | -2.7%
COc1ccc(N(Cc2ccccc2)C(=O)c2nc(S(C)(=O)=O)ncc2Cl)cc1 | u | 12.5% | x | x | u | x
O=C(Oc1ccc(C(=S)N2CCOCC2)cc1)c1ccc([N+](=O)[O-])cc1[N+](=O)[O-] | x | -1.4% | 2.4% | -2.8% | x | 3.4%
O=C(O)c1ccccc1-c1c2cc(I)c(=O)c(I)c-2oc2c(I)c(O)c(I)cc12 | i | x | 7.94µM* | x | i | x
C#CCOCCOCCOCCNc1nc(N2CCN(C(=O)CCCCCCCCCCNC(=O)[C@H](CO)n3cc(CCCSC)nn3)CC2)nc(N2CCN(C(=O)CCCCCCCCCCNC(=O)[C@H](CCCCN)n3cc(CCO)nn3)CC2)n1 | i | x | -16.7% | 291.4% | u | 0.9%
CC(=O)c1c(C)nc2sc3c(=N)n(N)cnc3c2c1-c1ccc(Cl)cc1 | 3.55µM* | u | 9.8% | 39.9% | 4.47µM* | -10.5%
COc1cc2c(NC3CCN(C(C)C)CC3)nc(N3CCCN(C)CC3)nc2cc1OCCCN1CCCC1 | 0.891µM* | x | x | x | 1µM* | x
C[N+](C)(C)CC#CCN1CCCC1=O | i | x | 6.7% | x | -18.4% | x
COCCNC(=O)Cn1cc2c(n1)CCC(C)C2 (stereo not drawn) | -10.7% | u | -0.9% | -11.1% | -0.7% | -4.3%
O=C(/C(=N/N=C/c1ccc(O)c(O)c1O)c1ccccc1)c1ccccc1 | -21.8% | 19.2% | 15.1% | 20µM* | -27.3% | -100.0%
CN1c2ccc([N+](=O)[O-])cc2N(C)C1(C)c1ccccc1 (stereo not drawn) | u | 0.8% | 12.6µM* | -39.1% | -7.5% | 0.7%
Cc1ccsc1/C=N/NC(=S)NCCc1ccccc1 | -14.3% | -8.9% | 67.3% | 17.8µM* | -1.8% | -6.7%
CCCCCn1c(Sc2ncccn2)nc2c1c(=O)[nH]c(=O)n2C | x | -14.2% | 7.5% | -0.8% | -0.8% | 11.0%
CC1(C)CCC(c2ccc(Cl)cc2)=C(CN2CCN(c3ccc(C(=O)NS(=O)(=O)c4ccc(N[C@H](CCN5CCOCC5)CSc5ccccc5)c(S(=O)(=O)C(F)(F)F)c4)cc3)CC2)C1 | u | x | x | x | 10µM* | x
CC(CNc1ccccc1O)C(=O)O (stereo not drawn) | 4.47µM* | 5.3% | 3.5% | -11.3% | 89.1µM* | -30.1%
C/C(Cl)=C/CC1(CN2CCCC2=O)C(=O)NC(=O)NC1=O | -15.5% | 28.2µM* | 13.5% | 2.6% | -9.0% | 5.6%
OC(c1ccncc1)(c1ccc(F)cc1)c1ccc(F)cc1 | -20.6% | -0.6% | 2.5% | -3.1% | -11.3% | -3.4%
Cc1cc2ccccn2c1C(=O)c1ccc(NN)c([N+](=O)[O-])c1 | 0.891µM* | 3.3% | -19.5% | -47.2% | u | 2.3%
Cc1ccc(NC(=O)CSc2nc3c(sc4ccccc43)c(=O)n2CCCC(=O)NC2CCCC2)cc1C | -1.6% | 11.1% | x | x | -7.2% | x
SMILES | VACV mCherry inh | AmpC detergent | AMA1 RON2 block | AmpC no deterg | VACV Venus inh | SARS PLP yeast
COc1ccc(OC)c(CNc2ncnc3c2nc2n3CCCC2)c1 | -12.5% | 16.8% | x | x | 3.3% | x
COc1ccc2c(c1)-c1nc(-n3ncc(C(=O)N(C)CC4CCCN(C)C4)c3C)ncc1CC2 (stereo not drawn) | -14.9% | x | x | x | -2.4% | x
CC(NC(=O)CCC(=O)Nc1ccccc1O)c1ccccc1 (stereo not drawn) | -3.6%[7.34 µM] | x | -1.7% | x | -17.0%[7.34 µM] | x
Cc1ncc(CO)c(/C=N/NC(=O)c2ccc(Br)cc2)c1O | x | -20.7% | x | -40.6% | x | u
O=P(C(Cl)Cl)(N1CCOCC1)N1CCOCC1 | -9.8% | -9.8% | 8.7% | -16.6% | 3.1% | -7.2%
COc1ccc(/C=C2\CCc3ccccc3C2=O)cc1O | 11.2µM* | u | -6.0% | -26.1% | u | -9.7%
COC(=O)c1c(NC(=O)c2ccc([N+](=O)[O-])o2)sc2c1CCN(C(C)C)C2 | u | u | 1.6% | 23.4% | 14.1µM* | -11.7%
COc1ccc(OC)c2nc3c(C(=O)NCCN(C)C)cccc3nc12 | u | x | -2.2% | x | u | x
NS(=O)(=O)c1ccc(O)c(N2C(=O)c3cccc4c(C(=O)c5ccccc5)ccc(c34)C2=O)c1 | x | -5.6% | x | 10µM* | x | 1.2%
Nc1nc2c(s1)CCc1c-2cnn1-c1ccccc1 | u | 89.1µM* | 8.3% | -49.2% | -21.7% | -31.3%
CC(C)n1cnc2c(NCc3ccccc3)cc(N[C@H](C)CO)cc21 | u | x | -11.6% | 173.5% | 14.1µM* | 11.7%
O=CC(Br)P(=O)(N1CCOCC1)N1CCOCC1 (stereo not drawn) | x | 56.2µM* | -2.8% | -49.9% | x | -0.3%
COc1cc(/C=N/NC(=O)C(Cc2c[nH]c3ccccc23)NC(=O)OCc2ccccc2)cc([N+](=O)[O-])c1O (stereo not drawn) | -0.3% | -6.2% | 0.7% | 10µM* | -15.7% | 14.8%
O=C(Nc1ccccc1)NC1(C(=O)NCc2cccs2)CCCCC1 | -4.5% | 1.7% | -2.7% | 0.141µM* | -2.9% | 4.5%
O=C1c2ccccc2-c2cccc(NS(=O)(=O)c3ccc(C(F)(F)F)cc3)c21 | x | 6.0% | -12.2% | 5.62µM* | x | -2.8%
C=CS(=O)(=O)N(Cc1ccccc1Br)[C@H](CO)CC(C)C | u | x | -3.7% | x | 1.41µM* | x
COc1cc2c(NC3CCN(C)CC3)nc(N3CCCCC3)nc2cc1OCCCN(C)C | u | x | x | x | 10µM* | x
O=S(=O)(Nc1ccc(Br)cn1)c1ccc2ccccc2c1 | -18.6% | -9.1% | 0.6% | 7.08µM* | -23.4% | -2.4%
CC1CC(C)C(=O)[C@H](C(O)CC2CC(=O)NC(=O)C2)C1 (stereo partly drawn) | 2µM* | x | x | x | 0.891µM* | x
Cc1[nH]c2ccccc2c1C(=O)CNc1ccc(Br)cc1 | -14.5% | x | x | x | -14.3% | x
COc1cc(-c2ccc(Cl)cn2)cc2c1OCCN(C(=O)c1ccccc1-n1cccn1)C2 | -19.6% | x | x | x | -9.0% | x
CCNC(=S)N/N=C/c1sccc1C | x | -11.0% | x | -29.8% | x | 0.6%
CCc1ccc(N(C(=O)C(F)(F)F)C(C(=O)NC2CCCCC2)c2ccncc2)cc1 (stereo not drawn) | -0.4% | 0.2% | -7.0% | 0.562µM* | -1.9% | -2.2%
